The source of these data is ChEMBL document CHEMBL4513216, “Probing the Open Global Health Chemical Diversity Library for Multistage-Active Starting Points for Next-Generation Antimalarials” (ACS Infect Dis, 2020).

Screen size: about 69,000 compounds; about 8,600 (12%) showed an effect of 50% or more. The sample as a whole holds a higher share of strong results than the screen did.

This assay deals with Plasmodium berghei. The assay can be described thus: Screen against P. berghei liver stage (PbLuc), transformed with Luciferase, at 10uM. The note with it: tested at 10 uM. The class given is functional, HepG2.
Consider `CS(=O)(=O)N1CCOCC2(CCN(C(=O)c3ccncc3)CC2)C1`, for which the INHIBITION amounted to 19.5%.

Take `O=C(COCc1ccccc1Cl)N1CCN(c2cnccn2)CC1`: the INHIBITION is on record as -9.51%.

With `Nc1nccnc1C(=O)NC1CCN(Cc2ccccc2)C1` (stereo not given), the INHIBITION turned out to be -14.5%.

Regarding `CN(C)CCN1C(=O)CCC12CCN(C(=O)c1cccnc1)CC2`, the INHIBITION is given as 13.2%.

Consider `COCCOCC(=O)Nc1ccc(C)cc1Cl`, for which the INHIBITION was -71.6%.

For `Cc1cc(N2CCC(NC(=O)CCc3ccco3)CC2)nc(C)n1`, the INHIBITION is on record as 38.7%.

For the molecule `COc1ccc2c(c1)OCC(Cc1ccc(N)nc1C)C2` (stereo not given), the INHIBITION was 76.3%.

Consider `Cc1n[nH]c(-c2ccc(NC(=O)C(C)(C)N3CCN(C)CC3)cc2)n1`, for which the INHIBITION is recorded as -25.6%.

Regarding `CCN(CC)S(=O)(=O)N1CCc2nc(C3CCNCC3)ncc2C1`, the INHIBITION is given as 32.3%.

Regarding `COc1ccccc1CCN(C)Cc1nc(N)nc(N(C)C)n1`, the INHIBITION was 34.1%.

Turning to `CCN(CC)c1ncc(Cl)c(C(=O)NC2CCC(O)CC2)n1` (stereo not given), the INHIBITION amounted to 60.1%.

Take `CC(C)(CN)NS(=O)(=O)c1cccc(F)c1F`: the INHIBITION stood at 19%.

Regarding `COc1ccccc1CN1C(=O)O[C@@H]2CN(CC3CC3)C[C@@H]21`, the INHIBITION stood at -0.613%.

On to `COc1ncc(C(=O)N2CCC3(CC2)C(=O)Nc2ccccc23)cn1`, for which the INHIBITION is listed as 12%.

With `CCc1ccc(C(=O)N2CCCC2c2nnc3n2CCCCC3)o1` (stereo not given), the INHIBITION was 57.7%.

As for `COc1ccc(OCC2CCCN(Cc3ccncc3)C2)cc1` (stereo not given), the INHIBITION is given as 46.3%.

Regarding `CC(C)Oc1ccc(C(=O)NCc2ccc3c(c2)CCCN3C)cn1`, the INHIBITION is 29.2%.

As to `CC1(C)CNC(=O)c2nc(CCN3CCOCC3)[nH]c2C1`, the INHIBITION is -13%.

For `CCO[C@@H]1CCN(C(=O)c2ccnnc2)[C@@H]1Cc1cnn(C)c1`, the INHIBITION was 69.5%.

Consider `CN(C)CC(=O)N1CCC2(CC1)CN(c1ncccn1)CCO2`, for which the INHIBITION is 83.5%.

Regarding `COc1cc(C)c(NC(=O)CCn2cccc2)cc1OC`, the INHIBITION stood at -23.2%.

Turning to `CN(CC1CCCCO1)c1ncnc2cc(F)ccc12` (stereo not given), the INHIBITION was determined as 4.68%.

In the case of `CC(C)(C)NC(=O)N1CCN(Cc2cccnc2)CC1`, the INHIBITION is -2.93%.

Regarding `CCNc1ccnc(NC2CCN(S(C)(=O)=O)CC2)n1`, the INHIBITION was found to be 72.3%.

For the molecule `CN(Cc1ccccc1)CC1(O)CCCN(CCC2CCCCC2)C1=O` (stereo not given), the INHIBITION was found to be 63.7%.

For the molecule `CCn1ccnc1CN1CCN(CC(=O)NC2CCOCC2)CC1`, the INHIBITION came to 22.5%.

With `Cc1noc([C@H]2C[C@H]3OCC[C@H]3N(Cc3scnc3C)C2)n1`, the INHIBITION is 0.777%.

In the case of `CC(Nc1ncnc2sccc12)c1cnn(C)c1` (stereo not given), the INHIBITION was 38.7%.

Regarding `COc1cccc(OCCCc2cncc(C(N)=O)c2)c1`, the INHIBITION is reported as -10.3%.

As for `CS(=O)(=O)CCCN(CCc1cccc(F)c1)C1CC1`, the INHIBITION is given as -22.3%.

As for `Cn1cccc1C(=O)N1CCN(Cc2cccnc2)c2ncccc2C1`, the INHIBITION is given as 10.5%.

Regarding `Cc1ccc(C(=O)N2CCC(c3noc(-c4cccnc4)n3)CC2)cn1`, the INHIBITION came out at 42.6%.

On to `CC(C)C1CN(C(=O)c2ccn(C)c(=O)c2)c2ccccc2N1` (stereo not given), for which the INHIBITION was determined as -36.7%.

Turning to `CC(=O)c1c(F)cccc1N1CCC(Cc2cccnc2)CC1`, the INHIBITION is recorded as 83.4%.

As for `Cc1nc(NCc2nccn2C)cc(C2COCCN2)n1` (stereo not given), the INHIBITION was 23.375%.

Consider `O=C(CNC(=O)c1ccc2c(c1)CCC2)NCCNc1ncccn1`, for which the INHIBITION was -24.3%.

In the case of `Cc1cc(NC(=O)CCn2nc(C)c3ccccc32)n(C)n1`, the INHIBITION is reported as 26.7%.

On to `CC(C)c1cc(N2CCN(c3ccc(O)cc3)CC2)n2nccc2n1`, for which the INHIBITION was 26.8%.

Consider `Cc1nn(C)c(Cl)c1C1CCCN1C(=O)c1cccc(C#N)c1` (stereo not given), for which the INHIBITION is recorded as -38.7%.

As for `O=C(CCn1cncn1)N1C[C@@H]2CC[C@H]1CN(Cc1cccnc1)C2`, the INHIBITION was 14.3%.
